Assay in all cases: DAPPL (digital affinity profiling via proximity ligation, sequencing); 10 mM Tris-HCl pH 7.5, 50 mM NaCl, 1 mM DTT, 4% glycerol, room temperature, 30 min; GST-TFs on glutathione beads, 16-mer random dsDNA library, 0.1% formaldehyde crosslink after washing; high values mean tight binding
What all share (conditions): protein: recombinant; tags: N-terminal GST; dsDNA, one strand shown

Experiment [1] addresses T1, ERF (Homo sapiens, UniProt P50548 1-548).
T1 sequence: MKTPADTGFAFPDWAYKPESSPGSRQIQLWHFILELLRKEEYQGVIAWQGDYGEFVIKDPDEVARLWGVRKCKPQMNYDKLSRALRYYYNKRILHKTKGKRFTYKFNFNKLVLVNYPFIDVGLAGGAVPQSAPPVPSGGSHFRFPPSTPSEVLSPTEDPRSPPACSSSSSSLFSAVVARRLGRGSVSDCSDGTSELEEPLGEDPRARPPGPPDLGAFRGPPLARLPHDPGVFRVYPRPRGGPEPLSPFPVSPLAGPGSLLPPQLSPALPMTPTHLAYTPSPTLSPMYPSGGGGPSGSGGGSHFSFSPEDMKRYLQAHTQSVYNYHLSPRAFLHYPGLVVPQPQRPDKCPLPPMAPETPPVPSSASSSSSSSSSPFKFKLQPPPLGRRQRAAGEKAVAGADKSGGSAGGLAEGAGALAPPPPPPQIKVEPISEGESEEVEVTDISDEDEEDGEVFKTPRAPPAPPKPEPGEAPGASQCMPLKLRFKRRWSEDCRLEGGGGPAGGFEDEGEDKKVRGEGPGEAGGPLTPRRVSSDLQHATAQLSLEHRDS
Put shortly:
(§1)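 Human transcription factors carrying a GST fusion were produced in yeast, bound to glutathione beads, tagged with DNA barcodes and pooled together with a tag-only sample. Each pool was held with 200 nmole of a random double-stranded 16-mer DNA library in Tris/NaCl/DTT/glycerol buffer for 30 min at room temperature, then washed, crosslinked in 0.1% formaldehyde, proximity-ligated with BsaI/T4 ligase (1 h, 37 °C), PCR-amplified and sequenced on an Illumina NextSeq500. Binding signal is the read frequency of each hexamer for a given factor divided by its frequency in the tag-only sample.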

In experiment [2] the target is T2, ETV3L (Homo sapiens, UniProt Q6ZN32 1-361).
T2 sequence: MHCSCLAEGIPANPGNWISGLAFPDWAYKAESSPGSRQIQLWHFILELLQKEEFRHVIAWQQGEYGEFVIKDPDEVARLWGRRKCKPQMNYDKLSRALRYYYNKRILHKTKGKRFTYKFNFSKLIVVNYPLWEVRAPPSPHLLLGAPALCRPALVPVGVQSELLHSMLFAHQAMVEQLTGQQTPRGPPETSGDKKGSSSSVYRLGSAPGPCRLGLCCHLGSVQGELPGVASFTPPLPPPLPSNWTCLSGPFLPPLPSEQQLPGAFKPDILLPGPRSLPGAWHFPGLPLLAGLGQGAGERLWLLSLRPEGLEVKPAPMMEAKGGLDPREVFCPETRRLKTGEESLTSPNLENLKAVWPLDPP
Put shortly: as §1

Experiment [3] addresses T3, ETS2 (Homo sapiens, UniProt P15036 1-469).
T3 sequence: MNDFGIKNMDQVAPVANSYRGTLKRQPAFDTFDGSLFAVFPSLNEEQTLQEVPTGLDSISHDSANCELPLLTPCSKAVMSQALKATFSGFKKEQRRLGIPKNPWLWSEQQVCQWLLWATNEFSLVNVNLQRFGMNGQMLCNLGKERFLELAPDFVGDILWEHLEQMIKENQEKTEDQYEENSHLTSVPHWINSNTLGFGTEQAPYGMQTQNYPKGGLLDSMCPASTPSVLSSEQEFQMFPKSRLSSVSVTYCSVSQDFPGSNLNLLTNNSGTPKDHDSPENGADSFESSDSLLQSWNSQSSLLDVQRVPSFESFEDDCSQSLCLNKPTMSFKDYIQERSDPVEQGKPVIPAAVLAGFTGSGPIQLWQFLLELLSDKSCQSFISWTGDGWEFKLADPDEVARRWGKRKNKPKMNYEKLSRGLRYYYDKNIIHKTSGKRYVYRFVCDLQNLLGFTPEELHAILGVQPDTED
Put shortly:
as §1

For experiment [4], the target named is T4, SPDEF (Homo sapiens, UniProt O95238 1-335).
T4 sequence: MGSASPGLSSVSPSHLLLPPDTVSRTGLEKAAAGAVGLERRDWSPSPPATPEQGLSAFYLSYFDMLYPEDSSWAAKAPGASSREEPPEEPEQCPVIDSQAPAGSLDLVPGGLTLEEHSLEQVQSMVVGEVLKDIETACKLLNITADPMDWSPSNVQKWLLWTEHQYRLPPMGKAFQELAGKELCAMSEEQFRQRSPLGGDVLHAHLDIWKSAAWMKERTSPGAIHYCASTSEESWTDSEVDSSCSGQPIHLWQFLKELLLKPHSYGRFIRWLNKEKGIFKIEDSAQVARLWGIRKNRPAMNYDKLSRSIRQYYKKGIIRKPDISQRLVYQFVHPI
Put shortly:
as §1

The target in experiment [5] is T5, ETV7 (Homo sapiens, UniProt Q9Y603 1-341).
T5 sequence: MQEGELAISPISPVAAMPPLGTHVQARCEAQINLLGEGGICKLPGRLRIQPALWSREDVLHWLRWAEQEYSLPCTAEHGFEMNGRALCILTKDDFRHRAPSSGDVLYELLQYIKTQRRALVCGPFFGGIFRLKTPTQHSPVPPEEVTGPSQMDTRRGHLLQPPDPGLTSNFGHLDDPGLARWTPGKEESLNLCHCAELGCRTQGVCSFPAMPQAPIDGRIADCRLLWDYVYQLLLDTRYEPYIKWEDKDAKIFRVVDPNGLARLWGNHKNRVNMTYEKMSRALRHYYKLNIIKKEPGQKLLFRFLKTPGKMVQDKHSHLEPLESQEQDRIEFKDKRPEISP
Put shortly: as §1

Experiment [6] concerns the target T6, ELF5 (Homo sapiens, UniProt Q9UKW6-2 1-255).
T6 sequence: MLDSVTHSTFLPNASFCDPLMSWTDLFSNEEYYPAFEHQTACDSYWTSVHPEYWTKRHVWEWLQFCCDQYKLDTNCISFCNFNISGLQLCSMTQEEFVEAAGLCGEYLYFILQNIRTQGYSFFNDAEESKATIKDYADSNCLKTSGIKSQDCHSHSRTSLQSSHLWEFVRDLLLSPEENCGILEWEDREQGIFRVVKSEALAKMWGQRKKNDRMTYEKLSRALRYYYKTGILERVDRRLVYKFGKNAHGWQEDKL
Put shortly: as §1

The target in experiment [7] is T7, ETV3 (Homo sapiens, UniProt P41162-2 1-143).
T7 sequence: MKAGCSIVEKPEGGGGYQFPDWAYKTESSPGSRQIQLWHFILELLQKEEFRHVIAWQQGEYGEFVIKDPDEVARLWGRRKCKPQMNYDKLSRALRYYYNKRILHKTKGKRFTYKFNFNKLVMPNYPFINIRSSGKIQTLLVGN
Put shortly: as §1

Experiment [8] has as its target ETV6 (Homo sapiens, UniProt P41212 1-452). Put shortly: as §1

ETV6, sequence (P41212 whole entry): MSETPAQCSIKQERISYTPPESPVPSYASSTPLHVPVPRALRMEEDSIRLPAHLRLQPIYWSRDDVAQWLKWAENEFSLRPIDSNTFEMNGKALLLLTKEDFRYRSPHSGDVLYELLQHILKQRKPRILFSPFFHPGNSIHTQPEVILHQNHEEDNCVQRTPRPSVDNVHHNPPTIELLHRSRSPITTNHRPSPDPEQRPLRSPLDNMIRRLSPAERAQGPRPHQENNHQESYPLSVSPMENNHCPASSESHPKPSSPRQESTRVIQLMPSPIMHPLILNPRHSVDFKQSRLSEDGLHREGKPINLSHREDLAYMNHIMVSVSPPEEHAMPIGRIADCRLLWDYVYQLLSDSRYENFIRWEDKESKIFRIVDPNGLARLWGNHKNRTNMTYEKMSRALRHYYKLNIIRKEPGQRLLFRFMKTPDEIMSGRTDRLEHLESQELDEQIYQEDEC

Turning to TACTGG, the binding signal in experiment [1] is 1.16 fold enrichment (6-mer frequency, TF over GST control); in experiment [2] it was 1.11 fold enrichment (6-mer frequency, TF over GST control); in experiment [3], 1.08 fold enrichment (6-mer frequency, TF over GST control); in experiment [4], 1.05 fold enrichment (6-mer frequency, TF over GST control); in experiment [5] it was 1.12 fold enrichment (6-mer frequency, TF over GST control); in experiment [6] it was 1.04 fold enrichment (6-mer frequency, TF over GST control). In addition, the binding signal was 1.11 fold enrichment (6-mer frequency, TF over GST control) in experiment [7] and 1.15 fold enrichment (6-mer frequency, TF over GST control) in experiment [8].

For the sequence TCTGGT, the binding signal in experiment [1] was 1.34 fold enrichment (6-mer frequency, TF over GST control); in experiment [2], 1.26 fold enrichment (6-mer frequency, TF over GST control); in experiment [3] it was 1.16 fold enrichment (6-mer frequency, TF over GST control); in experiment [4], 1.28 fold enrichment (6-mer frequency, TF over GST control); in experiment [5], 1.35 fold enrichment (6-mer frequency, TF over GST control); in experiment [6], 1.26 fold enrichment (6-mer frequency, TF over GST control). Further, the binding signal in experiment [7] was 1.29 fold enrichment (6-mer frequency, TF over GST control); in experiment [8], 1.17 fold enrichment (6-mer frequency, TF over GST control).

Turning to CGACAC, the binding signal in experiment [1] was 1.08 fold enrichment (6-mer frequency, TF over GST control); in experiment [2] it was 1.21 fold enrichment (6-mer frequency, TF over GST control); in experiment [3], 1.19 fold enrichment (6-mer frequency, TF over GST control); in experiment [4], 1.15 fold enrichment (6-mer frequency, TF over GST control); in experiment [5], 1.16 fold enrichment (6-mer frequency, TF over GST control); in experiment [6] it was 1.19 fold enrichment (6-mer frequency, TF over GST control). Also, the binding signal in experiment [7] is 1.2 fold enrichment (6-mer frequency, TF over GST control); in experiment [8], 1.28 fold enrichment (6-mer frequency, TF over GST control).

Turning to CATCCG, the binding signal is 1.86 fold enrichment (6-mer frequency, TF over GST control) in experiment [1]; 2.11 fold enrichment (6-mer frequency, TF over GST control) in experiment [2]; 2.16 fold enrichment (6-mer frequency, TF over GST control) in experiment [3]; 3.63 fold enrichment (6-mer frequency, TF over GST control) in experiment [4]; 1.96 fold enrichment (6-mer frequency, TF over GST control) in experiment [5]; 2.53 fold enrichment (6-mer frequency, TF over GST control) in experiment [6]. For the same sequence, the binding signal is 2.43 fold enrichment (6-mer frequency, TF over GST control) in experiment [7] and 2.03 fold enrichment (6-mer frequency, TF over GST control) in experiment [8].

Turning to TATCCC, the binding signal was 1.52 fold enrichment (6-mer frequency, TF over GST control) in experiment [1]; 1.52 fold enrichment (6-mer frequency, TF over GST control) in experiment [2]; 1.47 fold enrichment (6-mer frequency, TF over GST control) in experiment [3]; 1.72 fold enrichment (6-mer frequency, TF over GST control) in experiment [4]; 1.53 fold enrichment (6-mer frequency, TF over GST control) in experiment [5]; 2.05 fold enrichment (6-mer frequency, TF over GST control) in experiment [6]. For the same sequence, the binding signal was 1.62 fold enrichment (6-mer frequency, TF over GST control) in experiment [7] and 1.51 fold enrichment (6-mer frequency, TF over GST control) in experiment [8].

Consider ATTCAA, for which the binding signal was 1.38 fold enrichment (6-mer frequency, TF over GST control) in experiment [1]; 1.34 fold enrichment (6-mer frequency, TF over GST control) in experiment [2]; 1.36 fold enrichment (6-mer frequency, TF over GST control) in experiment [3]; 1.31 fold enrichment (6-mer frequency, TF over GST control) in experiment [4]; 1.19 fold enrichment (6-mer frequency, TF over GST control) in experiment [5]; 1.24 fold enrichment (6-mer frequency, TF over GST control) in experiment [6]. The binding signal in experiment [7] was 1.37 fold enrichment (6-mer frequency, TF over GST control); in experiment [8] it was 1.33 fold enrichment (6-mer frequency, TF over GST control).

For CGAAGC, the binding signal is 1.38 fold enrichment (6-mer frequency, TF over GST control) in experiment [1]; 1.2 fold enrichment (6-mer frequency, TF over GST control) in experiment [2]; 1.33 fold enrichment (6-mer frequency, TF over GST control) in experiment [3]; 1.18 fold enrichment (6-mer frequency, TF over GST control) in experiment [4]; 1.44 fold enrichment (6-mer frequency, TF over GST control) in experiment [5]; 1.19 fold enrichment (6-mer frequency, TF over GST control) in experiment [6]. The binding signal in experiment [7] is 1.34 fold enrichment (6-mer frequency, TF over GST control); in experiment [8] it was 1.14 fold enrichment (6-mer frequency, TF over GST control).

The record behind these values is paper PMC7862700, “An all-to-all approach to the identification of sequence-specific readers for epigenetic DNA modifications on cytosine”.
